The record followed here is PubChem BioAssay (NCI).

Experiment in all cases: NCI-60 one-dose screen, 48 h (100 = growth as untreated, 0 = no growth, -100 = all killed)
For one test, the system named is HCT-15 colon. The conditions noted are these: 10 µM unless noted.
The next test deals with HT29 colon. To be noted: 10 µM unless noted.
The test system of the next test is SNB-75 CNS. The conditions noted are these: 10 µM unless noted.
The subject of a further test is SNB-19 CNS. The conditions noted are these: 10 µM unless noted.
A further test has as its system U251 CNS. The conditions noted are these: 10 µM unless noted.
For another test, the system named is PC-3 prostate. The conditions noted are these: 10 µM unless noted.
The subject of another test is SK-MEL-5 melanoma. The conditions noted are these: 10 µM unless noted.
The subject of another test is UACC-62 melanoma. The conditions noted are these: 10 µM unless noted.
The next test concerns LOX IMVI melanoma. The conditions noted are these: 10 µM.
A further test has as its system SK-MEL-28 melanoma. To be noted: 10 µM unless noted.
The test system of another test is SK-MEL-2 melanoma. The conditions noted are these: 10 µM unless noted.
A further test deals with EKVX NSCLC. To be noted: 10 µM unless noted.
The next test relates to SN12C renal. To be noted: 10 µM unless noted.
The subject of the next test is UO-31 renal. The conditions noted are these: 10 µM unless noted.
In a further test the test system is TK-10 renal. To be noted: 10 µM unless noted.
A further test relates to CAKI-1 renal. The conditions noted are these: 10 µM unless noted.
The next test concerns A498 renal. To be noted: 10 µM unless noted.
The subject of the next test is CCRF-CEM leukemia. The conditions noted are these: 10 µM unless noted.
A further test has as its system MOLT-4 leukemia. The conditions noted are these: 10 µM unless noted.
In another test the test system is ACHN renal. The conditions noted are these: 10 µM unless noted.

Compounds without any hit were thinned out: in the full panel of roughly 83,000, 20% have a hit.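 Method: cells in 96-well plates; compound added at one concentration; 48 h incubation; percent growth measured; values under 10 scored active.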 Values without a mark were called inactive. Calls of active or inactive are those of the source.

As for `CC1(C)OC2C(CO)OC(n3ccc(=O)[nH]c3=O)C2O1` (stereo not drawn), the growth in the test with HCT-15 colon was 102%; with HT29 colon, 94.3%; with SNB-75 CNS it was 106%; in the test on SNB-19 CNS it was 100%; with U251 CNS, 87.6%; with PC-3 prostate, 90.2%. In addition, the growth was 97.9% in the test with SK-MEL-5 melanoma; 93.9% in the test with UACC-62 melanoma; 101% in the test with LOX IMVI melanoma; 108% in the test with SK-MEL-28 melanoma; 96.6% in the test on SK-MEL-2 melanoma; 104% in the test on EKVX NSCLC. The growth was 90.1% in the test with SN12C renal; 88% with UO-31 renal; 87.2% in the test on TK-10 renal; 101% in the test with CAKI-1 renal; 75.9% in the test on A498 renal; 101% in the test with CCRF-CEM leukemia. In the test with MOLT-4 leukemia, the growth was 92.3%.

Turning to `CC(=O)NNC(=S)/N=C\C(C(=O)c1ccccc1)=C(/O)c1ccccc1`, the growth in the test with HCT-15 colon was 98.7%; in the test with HT29 colon, 93.8%; in the test with SNB-75 CNS, 86.3%; in the test on SNB-19 CNS it was 105%; in the test with U251 CNS it was 99.5%; with PC-3 prostate, 93%. The growth is 101% in the test with SK-MEL-5 melanoma; 101% in the test on UACC-62 melanoma; 94% in the test with LOX IMVI melanoma; 106% in the test on SK-MEL-28 melanoma; 110% in the test on SK-MEL-2 melanoma; 99.4% in the test with EKVX NSCLC. The growth with SN12C renal is 107%; with UO-31 renal, 79.8%; with ACHN renal, 99.5%; in the test with CAKI-1 renal it was 98.3%; with A498 renal, 105%; with MOLT-4 leukemia, 93%.

With `c1ccc(Nc2ccccn2)nc1`, the growth in the test on HCT-15 colon is 95.7%; in the test with HT29 colon, 100%; with SNB-75 CNS, 82.3%; in the test on SNB-19 CNS, 97.5%; in the test with U251 CNS, 91.8%; in the test on PC-3 prostate it was 95.9%. The growth in the test on SK-MEL-5 melanoma was 103%; in the test on UACC-62 melanoma, 94.1%; in the test on LOX IMVI melanoma, 95.7%; in the test with SK-MEL-28 melanoma, 118%; in the test with SK-MEL-2 melanoma it was 95%; in the test on EKVX NSCLC it was 91.8%. Moreover, the growth with SN12C renal is 96.8%; in the test on UO-31 renal, 96.7%; in the test with ACHN renal it was 96%; in the test on CAKI-1 renal it was 95%; in the test on A498 renal, 112%; with CCRF-CEM leukemia, 90.9%. For the same compound, the growth in the test with MOLT-4 leukemia is 91.7%.

Consider `CC1CCC(C)(C)c2ccccc21` (stereo not drawn), for which the growth in the test with HCT-15 colon is 101%; in the test with HT29 colon, 103%; in the test with SNB-75 CNS, 82.9%; in the test with SNB-19 CNS it was 103%; with U251 CNS, 99.2%; in the test on PC-3 prostate, 93.5%. Moreover, the growth in the test on SK-MEL-5 melanoma was 95.8%; in the test on UACC-62 melanoma, 103%; in the test with LOX IMVI melanoma, 98.6%; in the test with SK-MEL-28 melanoma it was 97.3%; with SK-MEL-2 melanoma, 106%; in the test with EKVX NSCLC, 96.3%. Besides, the growth was 99.5% with SN12C renal; 91.5% in the test with UO-31 renal; 98.4% with ACHN renal; 96.5% with CAKI-1 renal; 116% with MOLT-4 leukemia.

Turning to `CCN(CC)CCCC(C)NC(=S)N/N=C(\C)c1ccccn1` (stereo not drawn), the growth in the test on HCT-15 colon was 32.7%; in the test with HT29 colon it was 35.8%; with SNB-75 CNS, 61.9%; in the test with SNB-19 CNS, 45.7%; in the test with U251 CNS, 37.2%; in the test with PC-3 prostate it was 41.1%. Further, the growth with SK-MEL-5 melanoma is 37.8%; in the test with UACC-62 melanoma it was 22.3%; in the test on LOX IMVI melanoma, 39.3%; in the test with SK-MEL-28 melanoma it was 67.5%; in the test on SK-MEL-2 melanoma, 83.6%; with EKVX NSCLC, 47.7%. Besides, the growth in the test on UO-31 renal was 14.8%; in the test with TK-10 renal, 48.4%; in the test on ACHN renal it was 31.4%; with CAKI-1 renal, 20.1%; with A498 renal it was 72.1%; in the test on CCRF-CEM leukemia it was 29.8%. Moreover, in the test with MOLT-4 leukemia, the growth is 9.05% (active).

Consider `CCCCOC(=O)c1ccc(NC(=O)CCl)cc1`, for which the growth was 14.9% in the test with HCT-15 colon; 12.8% in the test on HT29 colon; 68.9% with SNB-75 CNS; 62.6% in the test with SNB-19 CNS; 4.55% (active) with U251 CNS; 51.7% in the test with PC-3 prostate. In addition, the growth in the test with SK-MEL-5 melanoma is 58.7%; with UACC-62 melanoma, 52.9%; with LOX IMVI melanoma, -43.4% (active); in the test with SK-MEL-28 melanoma, 102%; in the test on SK-MEL-2 melanoma, 62.3%; with EKVX NSCLC, 86%. Moreover, the growth with SN12C renal was 18.3%; in the test with UO-31 renal, 57.9%; with ACHN renal it was -17.1% (active); in the test on A498 renal it was 99.2%; in the test with CCRF-CEM leukemia, -15% (active); in the test on MOLT-4 leukemia, 0.49% (active).

On to `ClCc1cccc2c(CCl)cccc12`, for which the growth in the test with HCT-15 colon is 73.8%; in the test with HT29 colon, 71.1%; in the test with SNB-75 CNS, 88%; in the test with SNB-19 CNS it was 70.4%; in the test on U251 CNS, 56.6%; in the test on PC-3 prostate, 65.9%. Moreover, the growth in the test with SK-MEL-5 melanoma is 77.6%; in the test with UACC-62 melanoma, 64%; in the test on LOX IMVI melanoma it was -51.8% (active); with SK-MEL-28 melanoma, 83.7%; in the test with SK-MEL-2 melanoma, 84.3%; with EKVX NSCLC, 82.2%. Further, the growth is 64.5% with SN12C renal; 60.4% with UO-31 renal; 86.8% in the test with TK-10 renal; 15.2% with CAKI-1 renal; 107% in the test with A498 renal; 29.8% with CCRF-CEM leukemia. The growth in the test with MOLT-4 leukemia is 27.7%.

Regarding `Cn1c(=O)c2[nH]c(CC(=O)O)nc2n(C)c1=O`, the growth is 107% with HCT-15 colon; 101% in the test on HT29 colon; 98.1% in the test on SNB-75 CNS; 100% in the test on SNB-19 CNS; 103% in the test with U251 CNS; 96.8% in the test with PC-3 prostate. Also, the growth is 106% in the test on SK-MEL-5 melanoma; 108% in the test on UACC-62 melanoma; 101% with LOX IMVI melanoma; 101% in the test on SK-MEL-28 melanoma; 105% with SK-MEL-2 melanoma; 101% with EKVX NSCLC. For the same compound, the growth with UO-31 renal is 93.5%; with TK-10 renal, 102%; with ACHN renal it was 111%; with CAKI-1 renal, 102%; in the test on A498 renal it was 98.4%; in the test with CCRF-CEM leukemia it was 106%. The growth in the test with MOLT-4 leukemia is 103%.
